Screens deposited in PubChem by National Center for Advancing Translational Sciences (NCATS).
Rab9 prom act: activators of Rab9 promoter; Huh7 Rab9 promoter-luciferase reporter, luminescence, 24 h; Potency, µM (top dose mostly 9.22 µM), inactives show at the highest dose activation, negative = inhibition, actives largely listed as activators; 320,000 compounds, 2.8% hits; AID 485297; further: % of control where 0% means no effect; nearly all actives have a fitted effect of over 60% in size
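Using Huh7 cells stably transfected with Rab9 promoter–luciferase, compounds were incubated 24 h at 37 °C, 5% CO2; luciferase luminescence was read 10 min after reagent addition.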
ELG1 DNA repair: blocks ELG1-dependent DNA repair in HEK293T cells. HEK293T ELG1-luciferase reporter, luminescence, 16 h; DNA damage induced by 5-fluorouridine. Potency, µM (titrated, usually from 46.1 µM), without a hit: top-dose activity change, negative = inhibition, hits mostly inhibitors. 330,000 compounds, 2.3% hits; further: on the % scale 0 is the no-effect control and ±100 the full control effect; nearly all actives have a fitted effect of over 55% in size
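Reporter activity after DNA damage by 5-fluorouridine is monitored. Compound-treated cells incubate 16 hr at 37 °C, then ONE-Glo is added for 30 min before luminescence reading.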
FLuc modulator: counter-screen for miR-21 project: firefly luciferase inhibitors or activators; P08659; purified FLuc, Km substrates, luminescence inhibition; Potency, µM (series often up to 57.5 µM), inactives show at the highest dose activity change, negative = inhibition, actives largely listed as inhibitors; 360,000 compounds, 6.9% hits; AID 588342;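 further: plate controls were vehicle for no effect and reference inhibitor for full effect; nearly all actives have a fitted effect of over 55% in size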
Target sequence (P08659 whole entry, looked up): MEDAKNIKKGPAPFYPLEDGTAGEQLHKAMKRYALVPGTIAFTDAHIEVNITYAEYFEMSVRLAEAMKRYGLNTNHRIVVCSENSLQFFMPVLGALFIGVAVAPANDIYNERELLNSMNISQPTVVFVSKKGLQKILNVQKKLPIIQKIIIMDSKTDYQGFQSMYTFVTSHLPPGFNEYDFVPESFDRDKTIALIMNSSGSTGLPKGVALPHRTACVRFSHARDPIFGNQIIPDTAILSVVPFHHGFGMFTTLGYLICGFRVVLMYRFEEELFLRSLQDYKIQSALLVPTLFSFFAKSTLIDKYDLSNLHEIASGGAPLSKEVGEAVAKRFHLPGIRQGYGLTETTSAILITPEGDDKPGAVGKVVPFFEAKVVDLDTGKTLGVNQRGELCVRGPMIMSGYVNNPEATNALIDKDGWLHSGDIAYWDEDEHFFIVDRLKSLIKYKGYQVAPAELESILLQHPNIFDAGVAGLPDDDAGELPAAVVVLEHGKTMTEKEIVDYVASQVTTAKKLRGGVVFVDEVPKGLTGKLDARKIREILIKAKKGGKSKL
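Biochemical qHTS of compounds, final roughly 60 µM downward over six points, against 10 nM purified firefly luciferase using Km concentrations of substrates (10 uM D-luciferin, 10 uM ATP) in Tris acetate pH 7.5 buffer; luminescence output.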
ELG1 genotoxic: inducers of genotoxicity in HEK293T ELG1-luciferase cells. Potency, µM (doses to about 46 µM), for inactives: at the highest dose activity change, positive = activation, usual class: activators. AID 504466. HEK293T ELG1-luciferase reporter, luminescence, 16 h. 330,000 compounds, 1.3% hits; further: % of control where 0% means no effect; nearly all actives have a fitted effect of over 60% in size
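ELG1-luciferase HEK293T cells, 2,000/well; compound pinned in; 16 hr, 37 °C, 5% CO2; ONE-Glo, 30 min RT; luminescence on CCD imager.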
SMN2 splice enh: SMN2 splice variant enhancement; HEK293 SMN2-luciferase splicing reporter, luminescence, 30-36 h; Potency, µM (titrated, usually from 46.1 µM), for the others: top-dose activity change, positive = activation, most hits filed as activators; 210,000 compounds, 2.8% hits; further: % of control where 0% means no effect; nearly all actives have a fitted effect of over 55% in size
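HEK293 cells carry an SMN2 […]–luciferase reporter in which exon 7 inclusion puts luciferase in frame. Cells were plated 10-12 h before compound addition, then incubated 30-36 h at 37C. ONE-Glo luminescence was read; sodium butyrate at 4.5 mM final served as control.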
NPC1 prom act: activators of NPC1 promoter. Potency, µM (doses to about 9.22 µM), for the others: at the top dose activation, most hits filed as activators. Huh7 NPC1 promoter luciferase reporter, 24 h. 320,000 compounds, 2.4% hits. AID 485313; further: % of control where 0% means no effect; nearly all actives have a fitted effect of over 60% in size
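Stable NPC1-promoter luciferase Huh7 line; cpd (DMSO) 24 h, 37 °C, 5% CO2; Amplite luciferase reagent 10 min RT; luminescence readout. qHTS format.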
* hit, by the source's call; ? = inconclusive; · = not tested or not shown. Most compounds without a hit are left out; they make up all but 9.2% or so of the library. The call rests on the fitted dose curve; in most records, active means well fitted curve in the direction sought with a large enough effect; inconclusive means small, poorly fitted or top-dose-only effect, or another doubt; inactive means no such curve, though single readings can be large; an effect the other way counts as inactive or inconclusive. Potency means the concentration at half of the fitted maximal effect.

SMILES	Rab9 prom act	ELG1 DNA repair	FLuc modulator	ELG1 genotoxic	SMN2 splice enh	NPC1 prom act
Cc1ccc(-c2noc(-c3ccoc3C)n2)cc1	-6%	?	3µM*	15µM*	?	?
O=C(Nc1cccc(O)c1)C(=O)Nc1ccccn1	3.5µM*	?	1.5µM*	?	10µM*	?
Cc1cc(C)c(NC(=O)c2cccc(NC(=O)c3ccco3)c2)c(C)c1	6%	-19%	-16%	-4%	·	-5%
Cc1ccc(Nc2nc3nonc3[nH]c2=O)cc1	?	?	15µM*	?	17%	28%
Cc1noc(C)c1COc1cccc(C(=O)Nc2ccccc2)c1	-3%	3%	·	4%	·	1%
Cc1cccc(NC(=O)c2ccccc2NC(=O)C2CCCCC2)c1C	-2%	7%	17µM*	?	-1%	2%
CCc1nnc(NC(=O)c2ccc3ncsc3c2)s1	?	?	24µM*	?	·	?
Cc1c(-c2ccccn2)c(=O)[nH]n1-c1ccc(F)cc1	0.5µM*	?	3µM*	?	5.6µM*	3.5µM*
COC(=O)c1sc(-c2ccc(Cl)cc2)cc1NC(=O)CSCC(=O)O	1%	-2%	13µM*	0%	·	-1%
NC(=O)COC(=O)CCSc1ccc(Cl)cc1	3%	1%	-11%	1%	8%	-2%
CCOc1ccc(N2Nc3n[nH]c(N)c3N2)cc1	?	?	19µM*	?	?	?
COc1ccc(-c2sc3cc4c(cc3c2C#CCO)OCO4)cc1	3%	18%	?	1%	·	14%
CCN(CC(=O)Nc1c(F)cccc1F)C(=O)CNC(=O)c1ccco1	0%	24%	-1%	-2%	·	-5%
CC(C)n1cnc2cc(NC(=O)c3ccco3)ccc21	1.8µM*	?	11µM*	?	·	1.1µM*
Cc1nc2c(C)cccc2cc1C(=O)N/N=C/c1ccc(C(=O)O)cc1	0%	-2%	17µM*	0%	3%	1%
CCCCc1c(C)nc2ccc(Br)cc2c1SCCC#N	-1%	18µM*	0%	-15%	-29%	-2%
COc1cc(NC(=O)c2ccc(Br)o2)c(C(=O)O)cc1OC	-1%	9%	21µM*	2%	18%	-1%
CSc1nsc(NC(=O)OCc2ccc(Cl)cc2)n1	0%	11%	24µM*	-2%	·	2%
CCN(CC(=O)Nc1c(F)cccc1F)C(=O)CNC(=O)c1ccc(C)s1	?	?	15µM*	26%	·	?
COc1ccc(-c2cc(C(=O)N3CC(C)CC(C)C3)c3ccccc3n2)cc1 (stereo not drawn)	-5%	-1%	?	-1%	·	2%
Cn1c(N)c(C(=O)COC(=O)c2cc(-c3ccccc3)nc3ccccc23)c(=O)n(C)c1=O	·	·	·	·	-4%	·
CNC(=S)N/N=C/c1c(C)nn(-c2ccccc2)c1Cl	29%	?	?	?	?	12%
Nc1ncnc(NCc2ccccc2)c1[N+](=O)[O-]	-6%	10µM*	4%	-10%	-9%	1%
c1cnc2nc(-c3ccc4c(c3)OCO4)cn2c1	2.5µM*	?	9.5µM*	?	·	?
NC(=S)NN=Cc1ccc(-c2ccc(S(=O)(=O)Nc3ncccn3)cc2)o1	·	3%	·	2%	·	·
Cc1ccc(NC(=O)/C=C/c2cccc(C(F)(F)F)c2)cc1	7%	-6%	?	-2%	·	-3%
Cc1cccc2nc(CSc3ccccc3C(=O)O)cn12	?	?	15µM*	8%	·	28%
O=C(N/N=C/c1ccccc1O)c1ccncc1	-36%	-14%	?	-9%	·	-32%
CNc1ncc(C(=O)c2ccc(Br)cc2)s1	2µM*	?	12µM*	?	16µM*	2.8µM*
